Laboratory results published in PubChem BioAssay.

Columns and labels:
[1] = system: Human papillomavirus type 1a protein E7 (residues 44-93); test: small molecules binding HPV E7 44-93 – biochemical, small-molecule microarray, residues 44-93, 635 nm fluorescence, primary screen (AID 1108); conditions: fluorescence 635 nm, higher = more signal;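 further: E7 fragment applied at 1 µg/mL in TBST for 1 h at 4 C; score combines spot fluorescence with its signal to noise ratio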
[2] = hepatitis C replication reporter changes, two-sided – Huh7 cells, luciferase reporter, HCV replication inhibitor project, primary screen (AID 1109); conditions: Huh7 HCV replicon luciferase reporter, 48 h; higher = more signal;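 further: huh7 hepatoma cells harbouring a luciferase neomycin HCV replicon reporter; luciferase luminescence as measure of HCV replicon replication; test concentration not given here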
[3] = target: Left-right determination factor 2 (Homo sapiens) (UniProt O00292); test: small molecules binding LEFTY2 protein – biochemical, small-molecule microarray, 635 nm fluorescence scan, primary screen (AID 1110); conditions: higher = more signal
Left-right determination factor 2 (Homo sapiens), sequence (O00292 whole entry, looked up): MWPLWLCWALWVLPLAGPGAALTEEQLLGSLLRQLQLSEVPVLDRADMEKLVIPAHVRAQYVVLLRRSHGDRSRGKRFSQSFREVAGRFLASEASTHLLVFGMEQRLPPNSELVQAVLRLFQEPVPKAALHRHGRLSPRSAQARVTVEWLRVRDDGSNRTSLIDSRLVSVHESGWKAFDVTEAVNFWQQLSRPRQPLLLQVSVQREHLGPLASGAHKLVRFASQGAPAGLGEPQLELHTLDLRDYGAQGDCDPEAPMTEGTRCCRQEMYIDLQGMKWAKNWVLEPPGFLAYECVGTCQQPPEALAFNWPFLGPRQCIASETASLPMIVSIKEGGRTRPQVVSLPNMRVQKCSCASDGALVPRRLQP

[4] = target: Calmodulin-1 (Homo sapiens) (UniProt P0DP23); test: small molecules binding calmodulin-1 with EGTA – biochemical, small-molecule microarray, Cy5-labelled CALM1, profiling panel (AID 1111); conditions: Cy5-CALM1 binding fluorescence, higher = more signal;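 further: labelled calmodulin applied in Tris saline Tween buffer holding calcium plus EGTA and DTT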
[5] = target: Calmodulin-1 (Homo sapiens) (UniProt P0DP23); test: small molecules binding Ca-loaded calmodulin-1 – biochemical, small-molecule microarray, Cy5-labelled CALM1, plus calcium, artefact control for SMM control-protein annotation, profiling panel (AID 1112); conditions: Cy5-CALM1 binding fluorescence, higher = more signal;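 further: score merges spot fluorescence with signal to noise from triplicate slides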
[6] = probe aWnt5a binding to arrayed compounds – biochemical, biotinylated probe, 635/667 nm fluorescence, primary screen (AID 1113); conditions: small-molecule microarray, higher = more signal;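 further: score merges 667 nm fluorescence intensity with signal-to-noise per printed feature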
[7] = probe aShh binding to arrayed compounds – biochemical, biotinylated probe, 635/667 nm fluorescence, primary screen (AID 1114); conditions: small-molecule microarray, higher = more signal;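 further: probe is biotin-labelled aShh protein from a stem cell growth factor screen; measures binding of labelled protein to compounds printed on the slide; score merges feature fluorescence at 667 nm with signal-to-noise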
[8] = probe aNog binding to arrayed compounds – biochemical, biotinylated probe, 635/667 nm fluorescence, primary screen (AID 1115); conditions: small-molecule microarray, higher = more signal;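 further: probe is biotinylated aNog protein used at 0.15 µg/mL for 1 h at 4 C; z-score combines 667 nm fluorescence of each spot with its signal to noise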
[9] = target: Torsin-1A-interacting protein 1 (Homo sapiens) (UniProt Q5JTV8); test: compound microarray binding of lysate hLAP1 – cell lysate, small-molecule microarray, COS7 lysate, 635/667 nm fluorescence, primary screen (AID 1116); conditions: 635 nm fluorescence, higher = more signal
Torsin-1A-interacting protein 1 (Homo sapiens), sequence (Q5JTV8 whole entry, looked up): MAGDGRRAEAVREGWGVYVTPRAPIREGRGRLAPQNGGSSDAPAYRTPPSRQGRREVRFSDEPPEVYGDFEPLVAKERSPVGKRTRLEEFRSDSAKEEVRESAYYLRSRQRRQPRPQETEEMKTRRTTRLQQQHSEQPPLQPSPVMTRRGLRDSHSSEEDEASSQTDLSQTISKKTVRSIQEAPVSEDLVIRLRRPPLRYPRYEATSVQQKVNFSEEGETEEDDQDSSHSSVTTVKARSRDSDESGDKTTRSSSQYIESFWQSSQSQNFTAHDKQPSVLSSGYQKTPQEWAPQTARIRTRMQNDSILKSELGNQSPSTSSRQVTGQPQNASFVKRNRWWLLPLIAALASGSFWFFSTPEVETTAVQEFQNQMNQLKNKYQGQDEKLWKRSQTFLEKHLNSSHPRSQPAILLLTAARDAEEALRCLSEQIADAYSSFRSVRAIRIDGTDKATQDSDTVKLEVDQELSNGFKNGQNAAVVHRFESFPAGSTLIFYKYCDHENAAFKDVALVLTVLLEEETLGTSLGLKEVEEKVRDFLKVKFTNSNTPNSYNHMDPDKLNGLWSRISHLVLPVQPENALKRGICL

[10] = target: Alpha-bungarotoxin (Bungarus multicinctus) (UniProt P60615); test: compounds binding labelled alpha-BTX control protein – biochemical, small-molecule microarray, Alexa647 label, 635/667 nm fluorescence, artefact control for SMM control protein annotation, profiling panel (AID 1117); conditions: alpha-BTX-A647 binding fluorescence, higher = more signal
Alpha-bungarotoxin (Bungarus multicinctus), sequence (P60615 whole entry, looked up): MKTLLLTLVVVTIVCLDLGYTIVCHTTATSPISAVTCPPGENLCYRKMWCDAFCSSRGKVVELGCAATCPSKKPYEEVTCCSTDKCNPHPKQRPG

| Compound | composite z-score [1] | z-score [2] | composite z-score [3] | composite z-score [4] | composite z-score [5] | composite z-score [6] | composite z-score [7] | composite z-score [8] | composite z-score [9] | composite z-score [10] |
| --- | --- | --- | --- | --- | --- | --- | --- | --- | --- | --- |
| CC(CO)N1C(=O)[C@@H]2C3C(=O)OCCC/C=C\[C@H]3OC23C=CCN(CCN2CCOCC2)C(=O)[C@@H]13 (stereo not given in full) | -0.201 | -0.77 | -0.0109 | -0.514 | -1.01 | -0.152 | 0.0048 | -0.272 | -0.116 | 0.0654 |
| COc1ccc([Si](C)(C)[C@@H]2[C@@H](CCn3cc([C@H](O)c4ccccc4)nn3)O[C@]3(C(=O)N(Cc4cccc(N5CCC5=O)c4)c4ccccc43)[C@H]2C)cc1 | -0.206 | -2.78 | 0.187 | -0.15 | -0.263 | -0.0919 | -0.0035 | -0.0211 | 0.392 | 0.0808 |
| CC#CC(=O)Oc1ccc(Br)cc1C=CC(=O)OCC | 1.23 | -2.4 | -0.034 | -0.323 | -0.465 | -0.0154 | 0.42 | 0.302 | 0.286 | 0.683 |
| O=C1O[C@@H](c2ccccc2)[C@@H](c2ccccc2)N2[C@@H](c3ccccc3OCCO)[C@]3(C(=O)Nc4ccccc43)[C@@H](C(=O)O)[C@H]12 | 1.32 | -0.73 | -0.0445 | 0.995 | -0.842 | -0.0924 | -0.229 | -0.18 | 0.584 | 1.04 |
| Cc1ccc(S[C@]2(C(=O)O)CC(=O)N(C(C)C)[C@@H]2c2ccc(CO)cc2)cc1 | 0.253 | -0.625 | -0.193 | -0.0058 | -0.529 | -0.12 | 0.216 | -0.294 | 1.42 | 0.644 |
| NC(=O)NCC#Cc1ccc2c(c1)[C@]1(C(=O)N2)[C@H](C(=O)O)[C@H]2C(=O)O[C@H](c3ccccc3)[C@H](c3ccccc3)N2[C@@H]1c1ccc(O)cc1 | 0.443 | -0.539 | -0.317 | 1.6 | 0.717 | 0.216 | 0.346 | 1.61 | 0.412 | 1.5 |
| O=C1O[C@H](c2ccccc2)[C@H](c2ccccc2)N2[C@H]1[C@@H](C(=O)NC[C@H](O)c1ccccc1)[C@]1(C(=O)Nc3ccccc31)[C@H]2c1ccc(O)cc1 | 0.69 | -0.705 | 0.733 | 1.06 | 0.659 | -0.124 | -0.138 | 0.293 | 0.825 | 0.771 |
| COC(=O)[C@]1(CCC(=O)OC(C)(C)C)N=C(c2ccc(OCCCO)cc2)O[C@@H]1c1ccccc1 | 0.529 | -2.73 | -1.45 | -0.221 | 0.271 | -0.0405 | 0.04 | 1.24 | 1.79 | 1.29 |
| CN1C(=O)C2C=CC(C(O)C=Cc3ccc([N+](=O)[O-])cc3)N(Nc3ccccc3)C2C1=O (stereo not given) | 1.31 | 0.599 | 0.407 | 0.447 | -0.384 | 0.0182 | 0.207 | -0.175 | 0.582 | 0.627 |
| O[C@@H](Cc1ccccc1)[C@@H](/C=C/C1CC1)NCc1cccc(Cl)c1 | -0.597 | -4.47 | -1.4 | -0.863 | -0.133 | -0.197 | -0.206 | -0.402 | -0.737 | -0.801 |
| COc1ccc([Si](C)(C)[C@@H]2[C@@H](CCO)O[C@]3(C(=O)N(Cc4cccc(N5CCOC5=O)c4)c4ccccc43)[C@H]2C)cc1 | 0.542 | -4.17 | 0.133 | 1.37 | 0.924 | -0.0704 | 0.0756 | 0.36 | 0.412 | 1.32 |
